CDC25B-CDK2 inh: primary biochemical HTRF screen for blockers of M-phase inducer phosphatase 2 binding to CDK2/cyclin A. AID 1259370, 2018. HTRF CDC25B-CDK2/CyclinA binding, anti-His/anti-Flag; stronger effect = higher value. P30305+P24941. z-score (concentration not given with the values). actives 0.72% (n = 94,000); in the data active = z-score above about 3.2
TAR Tat displ: TAR RNA-Tat peptide displacers, HIV-1, primary screen, biochemical, FRET, FAM/TAMRA-labeled Tat. HIV-1 TAR RNA, Tat peptide displacement FRET; stronger effect = higher value. AID 1259389, 2018. actives 0.6% (n = 100,000). z-score (concentration not given with the values); active = z-score of 3 or more in at least 2 runs
An asterisk follows results filed as active; / = not tested or not shown. In the library only some 0.93% were active in any assay of this set; here they are far more common.

SMILES	CDC25B-CDK2 inh	TAR Tat displ
CCOC(=O)CC1=Nn2c(nnc2-c2ccccc2)SC1	-2.03	0.89
CCOC(=O)Cn1c(=O)n(-c2ccc(Cl)cc2)c(=O)c2c3c(sc21)COC(C)(C)C3	-2.08	1.35
N#CC1=C2SCN(c3ccccc3F)CN2C(=O)CC1c1ccccc1 (stereo unspecified)	6.48*	0.23
COCCCNC(=O)CCC(=O)N1CCCn2nc(C)cc21	/	2.29
CC(C)OC(=O)C(C(=O)C(F)(F)F)c1cc(NS(=O)(=O)c2ccc(Br)cc2)c2ccccc2c1O (stereo unspecified)	18.7*	/
COc1ccc(-c2cccc(NS(=O)(=O)c3cccc(F)c3)c2)nn1	/	0.84
O=c1cc(-c2ccc(O)c(O)c2)oc2cc(O)c([C@@H]3O[C@H](CO)[C@@H](O)[C@H](O)[C@H]3O)c(O)c12	/	26.5*
CSc1ccc(C2CC(=O)N3CN(C)CSC3=C2C#N)cc1 (stereo unspecified)	0.34	0.89
COc1cccc(O)c1O	/	13.4*
CCCCN(C)c1nnc(NC(=O)Nc2ccc3c(c2)OCCO3)s1	-2.73	2.24
Cn1c(=O)c2cc(C(=O)NC3CCCC3)sc2c2ccccc21	3.04*	-0.7
Cc1ssc(=S)c1-c1ccccc1	5.7*	/
O=c1ccc(N2CCN(S(=O)(=O)c3cccc4nsnc34)CC2)nn1-c1ccc(Cl)cc1	/	0.65
CC(C)Nc1nc2c(S(=O)(=O)c3ccc(Cl)cc3)nnn2c2ccsc12	/	6.98
Cc1ccc(S(=O)(=O)Nc2ccc(O)c3ncccc23)cc1	14.5*	0.89
CN(C)CCCNc1cc(N2CCN(c3ccccn3)CC2)c2noc3c2c1C(=O)c1ccccc1-3	1.18	7.24*
Oc1c(Cl)cc(Cl)cc1C=Nc1ccc2nc[nH]c2c1	0.01	/
Cn1nnnc1SCCCNCc1ccc2c(c1)OCO2	0.14	0.9
COc1cc(OC)c(C2Nc3cccc4cccc(c34)N2)c(OC)c1	-3.04	2.6
Cc1oc(-c2ccccc2)nc1Cn1c(=O)cc(C(F)(F)F)c2c(C)nn(C)c21	/	0.48
COc1ccc(O)c(C2=NN3C(C2)c2cccc(OC)c2OC3c2ccc(O)cc2)c1 (stereo unspecified)	-0.9	2.44
CN(C)c1ccc(O)c2c1C[C@H]1C[C@H]3[C@H](N(C)C)C(=O)C(C(N)=O)=C(O)[C@@]3(O)C(=O)C1=C2O	/	19.6*
O=C(O)c1cc2ccccc2c(=O)[nH]1	/	1.9
O=C(c1ccc(F)cc1)N(Cc1ccccc1F)C1CCS(=O)(=O)C1 (stereo unspecified)	-0.96	1.22
CNC(=O)C(C)n1sc2ccccc2c1=O (stereo unspecified)	-2.12	1.84
SMILES	CDC25B-CDK2 inh	TAR Tat displ
Cc1ccc(Cl)c2c1NC(=O)C2(O)CC(=O)c1ccc(F)cc1 (stereo unspecified)	-1.58	0.59
COc1ccccc1C1CC(=O)N2CN(Cc3ccccc3)CSC2=C1C#N (stereo unspecified)	5.31*	0.76
CN(Cc1ccccc1)c1nnc(NC(=O)Nc2ccc3c(c2)OCCO3)s1	-0.57	3.63
COc1ccc(/C=C/C(=O)O)cc1OC	/	0.69
COc1ccc(Nc2nc(C)nc3c2CCC3)cc1Cl	-1.45	1.38
CC(C)N1CCn2c(nc3cc(NC(=O)c4ccco4)ccc32)C1	10.3*	18.7*
Cn1c(=O)c(/C=C/c2ccccc2F)nc2ccccc21	-0.1	-7.48
CCCn1c(NCc2ccco2)nc2ccccc21	-0.65	1.02
COc1ccc(NS(=O)(=O)c2cc(-c3cnc(C)o3)ccc2C)cc1OC	/	0.36
Cc1ccc(Nc2nc(-c3ccc(O)c(O)c3)cs2)nc1	-1.12	15.5*
CC1(C)OC(=O)C(=Cc2ccc(Cl)cc2Cl)C(=O)O1	9.23*	/
COc1cc(NS(=O)(=O)c2ccc(-c3coc(C)n3)cc2)cc(OC)c1	/	1.46
CCC(C(=O)Nc1ccccc1F)n1nc(C)c2sc3ccccc3c2c1=O (stereo unspecified)	-2.23	0.98
Cc1ccc(CNC(=O)Cn2nc(C)n3c(cc4occc43)c2=O)cc1	0.57	2.08
CSc1nc2sc3c(c2c(=O)n1CC(C)C)CCC3	-2.44	/
Cc1cc2n(n1)CCCN2C(=O)CCC(=O)NCCCOC(C)C	/	4.34*
O=C(NCC1CCCO1)c1cccc(N2C(=O)c3ccc([N+](=O)[O-])cc3C2=O)c1 (stereo unspecified)	3.46*	/
COCCN1CCn2c(nc3cc(Nc4nnc(C)c5ccccc45)ccc32)C1	14.2*	1.61
O=C1c2ccccc2C(=O)c2c(O)c(O)cc(O)c21	/	3.46
O=C(Nc1cnc2ccccc2c1)c1ccco1	/	0.67
CCc1ccc(C2CC(=O)N3CN(c4ccccc4)CSC3=C2C#N)cc1 (stereo unspecified)	4.46*	-1.18
CCc1ccc(C(=O)CC2(O)C(=O)N(C(C)C)c3ccccc32)cc1 (stereo unspecified)	15.8*	-0.46
COc1ccc(-c2cc3c4c(C)n(C)c(C)c4c(C)nn3c2)cc1	1.96	11.1*
CN(C)CCNC(=O)c1ccc(NC2=NC3CS(=O)(=O)CC3S2)cc1 (stereo unspecified)	/	2.12
Cc1ccc(OCc2cc(=O)n3nc(-c4ccccc4)sc3n2)cc1C	1.73	4.47*
SMILES	CDC25B-CDK2 inh	TAR Tat displ
C[C@@H]1O[C@@H](O[C@H]2[C@H](Oc3cc(O)c4c(=O)cc(-c5ccc(O)cc5)oc4c3)O[C@H](CO)[C@@H](O)[C@@H]2O)[C@H](O)[C@H](O)[C@H]1O	/	1.05
Oc1ccccc1CNc1nc2c(s1)CCc1ccccc1-2	-1.46	1.07
COc1ccc(-c2noc(-c3nnn(-c4ccc(C)c(C)c4)c3N)n2)cc1	/	4.68*
S=C(Nc1ccc2nc3c4ccccc4c4ccccc4c3nc2c1)NC1CC1	7.1*	/
O=c1cc(-c2ccccc2)oc2ccc(-c3nn[nH]n3)cc12	-1.12	/
COc1ccc(C2CC(=O)N3CN(c4ccc(Br)cc4)CSC3=C2C#N)c(OC)c1 (stereo unspecified)	6.42*	-1.78
CCSc1ncc2c(=O)n(CC(=O)NC3CCCC3)cnc2n1	/	0.72
Cc1cc(C)c([N+](=O)[O-])c(S(=O)(=O)c2ccccc2)c1	-0.56	/
CCOCCCNc1cc(N2CCC(C)CC2)c2noc3c2c1C(=O)c1ccccc1-3	-1.31	2.09
COC(=O)c1ccc(NC(=O)N2CCCC2c2cccs2)cc1 (stereo unspecified)	-3.02	0.81
CC(C)OC(=O)Cn1c2ccccc2c2nc3ccccc3nc21	-1.43	2.86
CC(C(=O)NCc1ccco1)n1sc2ccccc2c1=O (stereo unspecified)	-1.84	3.64*
Cc1ccc(CNC(=O)Cn2ncn3c(c(-n4cccc4)c4c5c(sc43)CCCC5)c2=O)cc1	0.9	11.7*
CCc1nn2c(=O)cc(CN3CCc4ccccc43)nc2s1	-0.07	-0.04
Cc1cc(F)ccc1-n1nnc(C(=O)O)c1C	-0.79	4.37
O=C(CSc1ncnc2c1sc1cccc(F)c12)NCCc1ccco1	/	11.7*
COc1ccc(OC)c(Nc2c(-c3cc(C)c(C)cc3C)c(=O)c2=O)c1	/	-0.33
CCOc1cc(C2C3=C(CCCC3=O)N(C)C3=C2C(=O)CCC3)cc(Cl)c1O	-0.94	0.39
COC(=O)c1sc2ccccc2c1S(=O)(=O)N1CCC(C)CC1	/	0.6
Cc1cccc(C(=O)Nc2nnc(SCc3cc(=O)n4nc(C)sc4n3)s2)c1	/	1.12
CCOCCCNC(=O)c1c(O)nc2ccccn2c1=O	-1.84	-0.55

Assay outcomes as filed in PubChem BioAssay.
